TLR9-MyD88 block: TLR9-MyD88 interaction inhibition. Q9NR96+Q99836. CHO BLA complementation TLR9-MyD88, CCF4 FRET ratio. inhibition, % at 4.98 µM. 340,000 tested, 0.21% active;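 active = inhibition above the mean over all tested compounds plus 3 SD, cut at about 21% in these data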;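 also: 0% = DMSO only wells and 100% = clavulanate BLA inhibitor control wells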
PRMT1 FP inh: inhibitors of human PRMT1 | AID 652257 | Q99873 | inhibition, % at 2.79 µM | recombinant PRMT1, activity-based probe fluorescence polarization | 370,000 tested, 1.3% active;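 active = inhibition above about 21% made by adding two undisclosed values, limit read from the data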
NOD2-RIPK2 inh: inhibitors of human NOD2-RIPK2 interaction; O43353; CHO BLA complementation NOD2-RIPK2, CCF4 ratio; inhibition, % at 4.98 µM; 360,000 tested, 0.38% active; AID 624267; in the data active = inhibition above about 21%;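 also: 0% = vehicle only and 100% = reference blocker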
Target sequence (O43353 whole entry, looked up): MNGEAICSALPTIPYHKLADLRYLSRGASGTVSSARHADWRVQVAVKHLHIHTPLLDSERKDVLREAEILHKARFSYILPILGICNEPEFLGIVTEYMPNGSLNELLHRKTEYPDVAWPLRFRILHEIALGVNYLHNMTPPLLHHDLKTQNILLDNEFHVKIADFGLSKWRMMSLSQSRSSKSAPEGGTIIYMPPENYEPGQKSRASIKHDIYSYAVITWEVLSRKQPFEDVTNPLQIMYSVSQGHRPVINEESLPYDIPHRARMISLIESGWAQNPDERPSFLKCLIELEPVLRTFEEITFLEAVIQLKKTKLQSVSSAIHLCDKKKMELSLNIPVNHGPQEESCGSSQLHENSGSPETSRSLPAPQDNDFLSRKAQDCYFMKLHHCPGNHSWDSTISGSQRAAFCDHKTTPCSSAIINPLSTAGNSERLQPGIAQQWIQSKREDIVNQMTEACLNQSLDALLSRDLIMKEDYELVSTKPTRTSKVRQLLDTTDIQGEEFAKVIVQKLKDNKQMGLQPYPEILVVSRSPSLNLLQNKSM
rCAG binder: r(CAG) repeat RNA binding | TO-PRO-1 dye displacement fluorescence | inhibition, % at 3 µM | 370,000 tested, 1.3% active;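 active = inhibition above the plate cutoff, the mean of all test compounds on that plate plus 3 SD, cut at about 35% in these data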;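 also: 0% = DMSO alone and 100% = 100 µM mitoxantrone as full dye displacement; higher means more dye released from RNA so lower well fluorescence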
TLR4-MyD88 BLA: TLR4-MyD88 interaction inhibition in cells; O00206+Q99836; HeLa CL3-4 TLR4/MyD88 BLA complementation, FRET ratio; inhibition, % at 8.4 µM; 200,000 tested, 0.18% active; AID 861; in the data active = inhibition above about 25%;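 also: 0% = vehicle and 100% = reference inhibitor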
ABHD5 PLIN5 PPI: ABHD5-PLIN5 protein interaction inhibition | Q00G26+Q8WTS1 | Split G. princeps luciferase complementation, luminescence, 4 h | inhibition, % at 4 µM | 360,000 tested, 0.78% active | AID 602281;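 active = inhibition above the mean inhibition across every tested compound plus 3 SD, cut at about 22% in these data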;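 also: 0% = DMSO only wells and the 100% control is not disclosed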
rCAG bind conf: r(CAG) RNA repeat binding, confirmation; shares compounds with rCAG binder; 4,300 tested, 70% active; inhibition, % at 3 µM; TO-PRO-1 dye displacement fluorescence;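 active = inhibition above a per-plate cutoff, the mean inhibition of sample wells plus 3 SD, cut at about 35% in these data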;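 also: loss of TO-PRO-1 fluorescence as compound displaces dye from 1x1 AA loop RNA; 0% = DMSO only wells and 100% = 100 µM mitoxantrone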
DNA CAG counter: disrupts DNA CAG TO-PRO-1 complex, flagging rCAG hits | 4,300 tested, 94% active | shares compounds with rCAG binder | d(CAG) DNA oligo TO-PRO-1 dye displacement, fluorescence | inhibition, % at 3 µM;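 active = inhibition above its plate's cutoff, the mean test-well inhibition plus 3 SD, cut at about 4.8% in these data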;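 also: 0% = DNA dye mix with DMSO and 100% = 100 µM mitoxantrone; hits displace the dye from DNA and so lower well fluorescence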
dCAG dye DR: disrupts DNA CAG TO-PRO-1 complex in dose response. shares compounds with rCAG binder. DNA CAG/GTC duplex TO-PRO-1 dye displacement fluorescence. AID 686960. IC50, µM. 250 tested, 20% active; in the data active = IC50 below about 10 µM
The depositor's hits bear a star; / = no result shown. Sampled rows, rich in hits. Any-hit rate of the full collection: about 3.3%.

SMILES	TLR9-MyD88 block	PRMT1 FP inh	NOD2-RIPK2 inh	rCAG binder	TLR4-MyD88 BLA	ABHD5 PLIN5 PPI	rCAG bind conf	DNA CAG counter	others
COc1cc(/C=C2\C(=N)N3N=C(S(C)(=O)=O)SC3=NC2=O)ccc1OC(=O)c1cccs1	4.6	8.4	-0.2	51.9*	/	4.7	85.6*	63.1*
OC(c1ccc(F)cc1)c1nc(-c2cnc3ccccc3c2)cs1 (centres undefined)	/	6.0	11.0	0.8	/	3.5	/	/
COC(=O)c1cc(=O)n(-c2ccc(C(F)(F)F)cc2)[nH]1	-5.8	4.3	-3.6	61.0*	/	-1.1	5.4	3.2
COc1ccc(OC)c(C=NNC(=O)c2ccccc2NS(=O)(=O)c2cccs2)c1	-2.0	-0.7	1.7	59.7*	/	-5.3	50.5*	15.3*
COc1ccc(/C=C2/C(=N)N3N=C(CC(=O)N4CCCC4)SC3=NC2=O)cc1OC	-8.4	0.4	6.2	17.3	/	-6.3	/	/
Cc1ccc(C(C)C)c(OCC(=O)NS(=O)(=O)c2ccc(Cl)cc2)c1	-3.6	0.6	-10.2	50.5*	/	1.4	36.4*	7.0*
COc1cccc(-c2nc(NCc3ccco3)c3ccccc3n2)c1O	8.5	-0.6	-4.7	21.7	-3.6	-2.0	/	/
O=C(/C=C/c1ccco1)Nc1cccc(S(=O)(=O)N2CCOCC2)c1	-2.1	-1.4	-0.2	6.0	0.4	7.0	/	/
COc1ccc(-c2cc(=O)n(-c3nc4ccccc4[nH]3)[nH]2)cc1	-7.2	-4.0	8.7	38.9*	21.1	6.8	14.9	10.3*
O=[N+]([O-])c1ccc(N=Nc2ccc(O)cc2O)cc1	-2.9	4.0	-12.4	10.7	5.4	-0.8	/	/
O=C(C[n+]1cccc2ccccc21)c1ccc(Br)cc1	1.2	0.6	7.7	4.4	/	-0.3	/	/
O=C(Nc1cccc(S(=O)(=O)NC2=NCCC2)c1)c1cc(-c2ccco2)nc2ccccc12	6.2	14.4	-10.1	40.6*	/	8.3	43.0*	25.2*
O=S1(=O)c2c(cccc2N2CCSCC2)Oc2ccccc2CN1Cc1cn(Cc2ccccc2C(F)(F)F)nn1	/	-1.7	/	8.8	/	/	/	/
CC1CCN(c2ccccc2NC(=O)c2ccc(Br)o2)CC1	-13.3	0.4	3.2	0.2	/	-5.3	/	/
S=c1[nH]nc(-c2cccs2)n1/N=C/c1c(Cl)cccc1Cl	-23.0	19.2	-9.0	49.9*	3.9	-2.8	43.8*	10.3*
O=C(O)c1ccccc1C(=O)N1N=C2/C(=C/c3cccc([N+](=O)[O-])c3)CCCC2C1c1cccc([N+](=O)[O-])c1 (centres undefined)	3.4	-0.9	6.5	51.7*	-5.1	3.0	72.5*	30.2*
Cc1ccc(NC(=S)C2=C(O)c3ccccc3N(C)S2(=O)=O)cc1	2.5	13.0	1.1	58.6*	0.7	-13.1	34.9*	8.7*
COc1cc(C2C(C#N)=C(N)Oc3c2ccc2ccccc32)ccc1OCC(=O)Nc1ccc(C)cc1 (centres undefined)	-4.2	4.1	-1.2	37.6*	7.3	3.5	17.2	13.2*
O=C(Nc1sc2c(c1C(=O)O)CCCCC2)c1ccccc1F	3.0	3.5	-5.7	35.5*	-13.2	3.5	19.5	4.3
O=C(O)c1ccccc1N/N=C/c1cc(Br)cc(Br)c1O	2.1	3.4	-6.4	45.4*	/	0.3	92.3*	74.7*
Cc1ccc(OCCCC(=O)Nc2ccc(S(=O)(=O)Nc3cc(C)on3)cc2)cc1	-8.7	0.6	-6.5	48.9*	-13.5	-1.7	36.2*	11.8*
Cc1cc(Br)ccc1NC(=O)CNC(=O)CSc1ncccn1	5.8	-1.4	3.6	13.2	/	-6.8	/	/
COc1cc2[nH]c(=S)nc(Nc3ccc(NC(C)=O)cc3)c2cc1OC	-9.6	14.3	-3.0	37.1*	5.6	2.9	7.7	6.4*
O=C(O)c1[nH]c2ccccc2c1C(c1cc(Br)ccc1O)c1c(C(=O)O)[nH]c2ccccc12	-4.5	1.5	-1.1	94.5*	/	-8.0	75.7*	39.9*
O=c1nc(Nc2cccc(Cl)c2)oc2cc(Cl)oc(=O)c12	-6.0	1.9	-13.4	44.2*	/	-0.1	56.0*	15.8*	dCAG dye DR=8.48*
SMILES	TLR9-MyD88 block	PRMT1 FP inh	NOD2-RIPK2 inh	rCAG binder	TLR4-MyD88 BLA	ABHD5 PLIN5 PPI	rCAG bind conf	DNA CAG counter	others
O=C(O)CSc1nc(-c2ccc(Cl)cc2)nc2c1oc1ccccc12	-8.6	2.8	-0.2	41.5*	-7.4	-3.0	82.0*	62.1*
CCN1C(=O)S/C(=C/c2cn(C)c3ccccc23)C1=O	9.8	2.7	-0.9	2.9	-9.4	3.2	/	/
Cc1ccc(OCC(=O)Nc2ccc(C(=O)Nc3ccccc3C(=O)O)cc2)cc1C	-3.8	-0.5	-5.5	50.8*	/	3.2	79.7*	45.5*
COc1ccc(C)cc1NC(=O)c1ccccc1NS(=O)(=O)c1ccc(Cl)s1	-6.6	2.0	-5.0	90.1*	2.5	-5.8	84.2*	53.6*
Cc1cc(C)c(C)c(S(=O)(=O)N2CCC(C(=O)NC3=NCCS3)CC2)c1C	-4.3	1.1	-0.5	1.3	/	-2.9	/	/
Cc1ccc(NC(=O)CSc2nc3[nH]c(=O)cc(O)c3s2)c(Br)c1	5.4	14.0	0.2	26.9	/	-10.2	/	/
COc1ccccc1NC(=O)c1cc2cc(Br)ccc2cc1O	8.0	1.2	7.0	71.5*	/	-15.7	48.6*	25.4*
Cc1ccc(-c2csc(NC(=O)c3ccno3)n2)cc1	-0.2	10.4	7.6	45.3*	-1.2	5.1	48.7*	22.0*
COc1cccc(NC(=O)Nc2nc(SC)ns2)c1	3.1	0.6	-1.3	43.7*	/	0.9	9.3	9.4*
C/C=C/c1cccc(-c2nc(C(=O)NC3CCC3)cc3c2[C@@H](CCO)N(S(=O)C(C)(C)C)C3)c1 (some centres undefined)	/	3.7	6.8	12.1	/	5.6	/	/
COc1ccc(CNc2ncc(-c3ccc(Cl)cc3)n2C)c(OC)c1OC	-0.4	-2.1	-3.1	14.4	/	-1.3	/	/
CC1(C(=O)NNC(=O)c2ccc(=O)oc2)CC1Br (centres undefined)	/	12.2	-4.2	42.9*	/	-1.5	59.8*	23.9*	dCAG dye DR=9.91*
Nc1[nH]n2c(=O)cc(-c3ccccc3)nc2c1N=Nc1ccc(S(N)(=O)=O)cc1	-1.4	5.8	-14.1	44.4*	-7.6	3.0	21.8	5.5*
CCC(Oc1ccccc1)C(=O)Nc1ccc(S(=O)(=O)Nc2ncccn2)cc1 (centres undefined)	-0.9	-2.4	-4.6	5.7	/	11.4	/	/
Cn1cnnc1Sc1ccc(/C=C(\CCC(=O)O)c2nc3ccccc3s2)cc1[N+](=O)[O-]	2.4	-0.6	-1.7	16.0	6.0	-4.3	/	/
CC1=Nc2ccccc2/C1=C/c1nc(-c2ccc(C)s2)oc1O	17.1	-3.6	-1.9	46.2*	-6.2	14.3	41.9*	21.5*
